Assay results taken from PubChem BioAssay (NCATS).
Values joined by “and” are separate entries in the source; they are usually repeats but may differ in a detail not shown here. Equal entries are not always repeated. A number with no mark means an inactive call. Results filed as inconclusive are left out. Entries that show only a call come without a potency. Active and inactive are the calls of the source. Unless noted, calls follow the shape of the full dose curve.

Tests used:
[1] = biological target: Cytochrome P450 3A4 (Homo sapiens) (UniProt P08684); assay: qHTS Assay for Activators of Cytochrome P450 3A4 (AID 885; active = well fitted curve in the direction sought with a large enough effect; an effect the other way counts as inactive or inconclusive; also: nearly all actives have a fitted effect of over 65% in size)
In short: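 Activators are scored by enhanced luminescence from CYP3A4 conversion of luciferin-PPXE (25uM, equal to KM) to luciferin, after 60 min at RT with an NADPH-regenerating system.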

[2] = biological target: Androgen receptor (Homo sapiens) (UniProt P10275); assay: qHTS assay for small molecule agonists of androgen receptor signaling (AID 588515; active = well fitted curve in the direction sought with a large enough effect in the signal ratio, with a control signal flat; the % refers to the signal ratio); conditions: AR-UAS-bla HEK293, beta-lactamase ratio, agonist 16 h; active compounds read high
In short: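 Stimulation of an AR-responsive β-lactamase reporter in GripTite HEK293 cells was measured after 16 h compound exposure at 37 °C, via CCF4 fluorescence after 2 h RT. EC50 from Hill fits, normalized to R1881 at 30 nM.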

[3] = biological target: Androgen receptor (Homo sapiens) (UniProt P10275); assay: qHTS assay for small molecule antagonists of androgen receptor signaling (AID 588516; active = well fitted curve in the direction sought with a large enough effect in the signal ratio, with a control signal flat, not every such curve was filed as active; the % refers to the signal ratio)
In short: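 AR-UAS-bla-GripTite HEK 293 cells (2000/well, 5 h at 37 C) received compound titrations, then R1881 at 10 nM final; after 16 h at 37 C, CCF4 dye 2 h RT, beta-lactamase fluorescence read; IC50 from Hill fits.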

[4] = biological target: Estrogen receptor (Homo sapiens) (UniProt P03372); assay: qHTS assay for small molecule antagonists of estrogen receptor alpha signaling (AID 588513; active = well fitted curve in the direction sought with a large enough effect in the signal ratio, with a control signal flat, not every such curve was filed as active; the % refers to the signal ratio)
In short: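 ER-alpha-UAS-bla GripTite HEK 293 cells in medium with 2% charcoal/dextran-treated FBS were preincubated 4 h at 37 C, dosed with compound (1:2 titration), stimulated with 0.5nM 17-beta-estradiol for 18 h, then read by CCF4 beta-lactamase fluorescence.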

[5] = qHTS assay to identify small molecules that stimulate interleukin-8 (IL-8) secretion (AID 651758; active = well fitted activation curve with a large enough effect in the signal ratio; the % refers to the signal ratio)
In short: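 Secreted IL-8 measured homogeneously by TR-FRET (two labelled anti-IL-8 antibodies, 1-3 h at room temperature) after a 16 h, 37 C compound treatment of THP-1 cells at 2000 cells/well.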

[6] = biological target: Bile acid receptor (Homo sapiens) (UniProt Q96RI1); assay: qHTS assay for small molecule antagonists of farnesoid X receptor signaling (AID 588526)
In short: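 Beta-lactamase reporter antagonist mode: HEK293T FXR-UAS-bla cells, titrated compound, CDCA stimulation, 16 h 37 C, CCF4 dye 2 h RT. Data normalized to CDCA 50 uM and DMSO; Hill-fit IC50.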

[7] = Confirmation and Secondary Assay for Modulators of Hemoglobin Beta Chain Splicing at IVS2 654 locus (AID 910; active = well fitted curve in the direction sought with a large enough effect; an effect the other way counts as inactive or inconclusive;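 also: HeLa cells stably carrying EGFP split by mutant beta-globin IVS2-654 intron; per-well total GFP intensity by laser scanning cytometry after 2-day treatment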)
In short: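 Readout: per-well total peak green fluorescence (488 nm ex, 500–520 nm em) from objects 5–250 µm, reflecting correct splicing of an EGFP-654 reporter. Compounds were applied for 2 days at 37 °C to overnight-plated HeLa EGFP-654 cells; controls were DMSO and 500 nM IVS2-654 PNA.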

[8] = Confirmation and Secondary Assay for Modulators of Hemoglobin Beta Chain Splicing at IVS2 705 locus (AID 930; active = well fitted curve in the direction sought with a large enough effect; an effect the other way counts as inactive or inconclusive;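 also: HeLa cells stably expressing the EGFP-705 splicing reporter; series mostly up to about 46 µM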)
In short: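 Restored EGFP fluorescence after 2-day compound exposure reports splicing correction in IVS2-705 EGFP reporter HeLa cells; positive control was 500 nM splice-blocking PNA oligo. Signal measured as well total peak GFP intensity (488 nm excitation).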

Sequence of Estrogen receptor (Homo sapiens) (P03372 whole entry, looked up): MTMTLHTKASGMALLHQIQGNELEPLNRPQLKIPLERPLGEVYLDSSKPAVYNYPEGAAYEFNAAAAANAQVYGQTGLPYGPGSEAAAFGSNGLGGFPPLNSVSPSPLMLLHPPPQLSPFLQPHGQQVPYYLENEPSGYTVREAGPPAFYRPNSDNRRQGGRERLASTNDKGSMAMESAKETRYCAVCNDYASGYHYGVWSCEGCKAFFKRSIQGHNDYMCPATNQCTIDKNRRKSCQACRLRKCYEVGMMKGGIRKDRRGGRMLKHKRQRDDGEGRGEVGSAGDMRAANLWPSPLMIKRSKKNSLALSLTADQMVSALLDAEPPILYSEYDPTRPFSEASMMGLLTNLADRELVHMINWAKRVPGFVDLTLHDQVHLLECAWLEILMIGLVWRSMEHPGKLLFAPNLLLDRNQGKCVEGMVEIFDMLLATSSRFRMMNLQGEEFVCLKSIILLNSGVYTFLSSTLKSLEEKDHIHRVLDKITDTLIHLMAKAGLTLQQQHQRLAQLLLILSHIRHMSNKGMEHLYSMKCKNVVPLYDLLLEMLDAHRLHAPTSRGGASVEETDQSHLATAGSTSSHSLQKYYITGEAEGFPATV
Sequence of Cytochrome P450 3A4 (Homo sapiens) (P08684 whole entry, looked up): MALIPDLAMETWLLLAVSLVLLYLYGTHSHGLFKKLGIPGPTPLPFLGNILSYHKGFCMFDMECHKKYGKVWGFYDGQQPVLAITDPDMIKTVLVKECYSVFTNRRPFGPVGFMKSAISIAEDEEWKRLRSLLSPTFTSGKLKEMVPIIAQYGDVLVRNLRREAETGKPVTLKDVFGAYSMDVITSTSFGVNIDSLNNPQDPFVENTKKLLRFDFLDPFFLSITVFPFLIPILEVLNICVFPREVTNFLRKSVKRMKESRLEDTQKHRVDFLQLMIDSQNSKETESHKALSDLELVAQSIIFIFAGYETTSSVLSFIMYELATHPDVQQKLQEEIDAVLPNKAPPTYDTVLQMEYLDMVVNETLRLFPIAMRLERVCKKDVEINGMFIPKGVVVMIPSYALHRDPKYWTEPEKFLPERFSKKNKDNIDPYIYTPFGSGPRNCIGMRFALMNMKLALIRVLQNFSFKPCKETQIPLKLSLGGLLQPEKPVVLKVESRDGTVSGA
Sequence of Androgen receptor (Homo sapiens) (P10275 whole entry, looked up): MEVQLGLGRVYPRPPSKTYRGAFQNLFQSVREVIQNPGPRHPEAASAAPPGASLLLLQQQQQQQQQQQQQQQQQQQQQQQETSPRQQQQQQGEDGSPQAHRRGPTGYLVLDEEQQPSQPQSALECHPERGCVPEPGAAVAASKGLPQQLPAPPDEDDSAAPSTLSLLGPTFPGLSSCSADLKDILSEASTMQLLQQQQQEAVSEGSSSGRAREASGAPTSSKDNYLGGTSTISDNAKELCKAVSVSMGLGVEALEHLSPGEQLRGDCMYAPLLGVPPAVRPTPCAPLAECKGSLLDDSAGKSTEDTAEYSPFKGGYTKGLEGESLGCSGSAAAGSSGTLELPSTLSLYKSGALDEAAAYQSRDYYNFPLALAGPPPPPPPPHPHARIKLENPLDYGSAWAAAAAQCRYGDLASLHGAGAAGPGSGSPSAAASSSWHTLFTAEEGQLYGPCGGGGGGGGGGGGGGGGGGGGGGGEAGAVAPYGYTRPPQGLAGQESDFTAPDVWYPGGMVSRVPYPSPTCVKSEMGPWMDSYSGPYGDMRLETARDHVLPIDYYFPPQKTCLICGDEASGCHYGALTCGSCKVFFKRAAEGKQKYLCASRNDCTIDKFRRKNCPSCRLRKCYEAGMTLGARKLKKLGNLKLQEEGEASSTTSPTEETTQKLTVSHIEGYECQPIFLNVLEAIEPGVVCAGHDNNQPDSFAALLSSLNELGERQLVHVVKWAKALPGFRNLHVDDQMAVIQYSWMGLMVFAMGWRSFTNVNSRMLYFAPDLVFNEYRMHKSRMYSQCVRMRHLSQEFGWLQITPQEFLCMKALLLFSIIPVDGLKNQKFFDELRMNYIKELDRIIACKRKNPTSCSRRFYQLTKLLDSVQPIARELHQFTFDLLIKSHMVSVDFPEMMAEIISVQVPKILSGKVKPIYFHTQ
Sequence of Bile acid receptor (Homo sapiens) (Q96RI1 whole entry, looked up): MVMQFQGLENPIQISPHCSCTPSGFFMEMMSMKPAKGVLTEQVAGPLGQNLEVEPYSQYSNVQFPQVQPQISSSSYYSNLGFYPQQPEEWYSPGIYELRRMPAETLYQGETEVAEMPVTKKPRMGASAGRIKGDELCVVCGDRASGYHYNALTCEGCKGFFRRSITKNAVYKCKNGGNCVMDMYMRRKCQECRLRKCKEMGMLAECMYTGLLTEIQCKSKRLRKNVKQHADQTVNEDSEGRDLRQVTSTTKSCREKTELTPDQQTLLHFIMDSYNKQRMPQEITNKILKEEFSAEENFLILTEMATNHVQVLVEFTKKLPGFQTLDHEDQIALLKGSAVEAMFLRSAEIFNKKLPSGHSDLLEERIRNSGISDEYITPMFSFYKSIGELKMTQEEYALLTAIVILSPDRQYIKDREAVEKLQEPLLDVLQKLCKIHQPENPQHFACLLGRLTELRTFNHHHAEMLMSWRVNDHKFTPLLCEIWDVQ

## CC(=O)NNc1ccccc1
[1]
  Potency: inactive
[2]
  activation: 7.34%
[3]
  outcome: inactive

## Cc1ccc(N=C=O)cc1N=C=O
[1]
  Potency: inactive

## Cc1ccc([N+](=O)[O-])cc1
[4]
  Potency: inactive
[5]
  Potency: inactive

## O=S(=O)(O)F
[4]
  Potency: inactive
[6]
  outcome: inactive

## Clc1ccc(C(Cl)(Cl)Cl)c(Cl)c1
[1]
  Potency: inactive

## O=[N+]([O-])c1ccccc1-c1ccccc1
[4]
  Potency: inactive

## ClC(Br)Br
[4]
  Potency: inactive
[6]
  outcome: inactive
[5]
  Potency: inactive

## CCCCCCCCCCCOC(=O)c1ccccc1C(=O)OCCCCCCCCCCC
[4]
  Potency: inactive

## O=NN1CCCCC1
[2]
  activation: 6.11%
[3]
  outcome: inactive
[5]
  Potency: inactive

## Nc1ccc2ccccc2c1
[1]
  Potency: inactive
[4]
  Potency: inactive
[5]
  Potency: inactive

## S=c1[nH]c2ccccc2[nH]1
[1]
  Potency: inactive
[2]
  activation: -0.602%
[3]
  outcome: inactive
[5]
  Potency: inactive

## OCCBr
[4]
  Potency: inactive
[6]
  outcome: inactive

## C=CCc1cc(OC)c2c(c1)OCO2
[1]
  Potency: inactive

## CCC#N
[6]
  outcome: inactive

## O=C(O)C(Cl)(Cl)Br
[6]
  outcome: inactive

## CC(C)(C)c1ccccc1O
[5]
  Potency: inactive

## Oc1cccc(Cl)c1
[4]
  Potency: inactive

## CN(C)c1ccccc1
[6]
  outcome: inactive

## Nc1cccc2ccccc12
[1]
  Potency: inactive
[4]
  Potency: inactive
[5]
  Potency: inactive

## ClCCOCCCl
[6]
  outcome: inactive

## COC(=O)Nc1cccc(OC(=O)Nc2cccc(C)c2)c1
[1]
  Potency: inactive

## Nc1ncc([N+](=O)[O-])s1
[4]
  Potency: inactive
[6]
  outcome: inactive

## C=CCBr
[6]
  outcome: inactive

## Nc1cc(Cl)cc(C(=O)O)c1Cl
[1]
  Potency: inactive

## NNC(N)=S
[6]
  outcome: inactive
[5]
  Potency: inactive

## Cc1ccc(N)cc1N
[6]
  outcome: inactive

## O=C(O)C(Cl)Br (centres undefined)
[6]
  outcome: inactive

## c1ccc(C2CO2)cc1 (centres undefined)
[5]
  Potency: inactive

## ClC(Cl)c1ccccc1
[4]
  Potency: inactive

## CCC[N+](=O)[O-]
[6]
  outcome: inactive

## CC1CC(=O)O1 (centres undefined)
[6]
  outcome: inactive

## CCCCOC(C)=O
[4]
  Potency: inactive
[6]
  outcome: inactive

## Cc1ccc(N)cc1Cl
[1]
  Potency: inactive
[5]
  Potency: inactive

## O=[N+]([O-])c1cccc2c([N+](=O)[O-])cccc12
[2]
  activation: 1.43%
[3]
  outcome: inactive
[5]
  Potency: inactive

## [N-]=[N+]=[N-]
[4]
  Potency: inactive
[2]
  activation: -1.14%
[3]
  outcome: inactive

## O=[N+]([O-])c1cccc(O)c1
[6]
  outcome: inactive
[5]
  Potency: inactive

## CCCN(CCC)c1c([N+](=O)[O-])cc(C(F)(F)F)cc1[N+](=O)[O-]
[1]
  Potency: inactive
[7]
  outcome: inactive
[8]
  outcome: inactive
[4]
  Potency: inactive
[2]
  activation: -14.6% and 7.28%
[3]
  outcome: inactive
[6]
  outcome: inactive

## NC1CCC(CC2CCC(N)CC2)CC1 (centres undefined)
[4]
  Potency: inactive
[6]
  outcome: inactive

## CNC(=O)O/N=C/C(C)(C)S(C)=O (centres undefined)
[4]
  Potency: inactive
[6]
  outcome: inactive
[5]
  Potency: inactive

## CC(C)(C)C(O)(CCc1ccc(Cl)cc1)Cn1cncn1 (centres undefined)
[1]
  Potency: inactive

## Cc1coc2c1CCC(C)C2 (centres undefined)
[4]
  Potency: inactive
[5]
  Potency: inactive

## C=C(C)CCl
[4]
  Potency: inactive
[2]
  activation: 8.69%
[3]
  outcome: inactive
[6]
  outcome: inactive

## ClP(Cl)(Cl)(Cl)Cl
[4]
  Potency: inactive
[6]
  outcome: inactive

## CCCBr
[4]
  Potency: inactive
[6]
  outcome: inactive
[5]
  Potency: inactive

## CCCCNC(=O)n1c(NC(=O)OC)nc2ccccc21
[4]
  Potency: inactive
[2]
  activation: -8.05%

## Cc1ccc(N)c(N)c1
[1]
  Potency: inactive

## Oc1ccc(Cl)c(Cl)c1
[4]
  Potency: inactive

## O=Cc1ccc2c(c1)OCO2
[6]
  outcome: inactive
[5]
  Potency: inactive

## Nc1ccc(-c2ccccc2)cc1
[1]
  Potency: inactive
[4]
  Potency: inactive

## Cc1ccc2c(C)cccc2c1
[5]
  Potency: inactive

## O=[N+]([O-])c1ccc(Cl)c(Cl)c1Cl
[4]
  Potency: inactive

## ClC=CCl
[4]
  Potency: inactive

## N#CCBr
[4]
  Potency: inactive
[6]
  outcome: inactive

## COc1ccc(C=O)cc1
[4]
  Potency: inactive
[5]
  Potency: inactive

## CCOC(=O)CC(SP(=O)(OC)OC)C(=O)OCC (centres undefined)
[1]
  Potency: inactive
[6]
  outcome: inactive

## O=[N+]([O-])c1cc(Cl)c(Cl)cc1Cl
[4]
  Potency: inactive
[5]
  Potency: inactive

## OC[P+](CO)(CO)CO
[4]
  Potency: inactive
[5]
  Potency: inactive

## O=C(O)c1cccc(Cl)c1
[4]
  Potency: inactive
[6]
  outcome: inactive
[5]
  Potency: inactive

## CCCCCC[N+](=O)[O-]
[2]
  activation: 8.93%
[6]
  outcome: inactive

## Oc1ccc(Cl)c(Cl)c1Cl
[1]
  Potency: inactive
[6]
  outcome: inactive
[5]
  Potency: inactive

## Nc1ccc(-c2ccc(N)cc2)cc1
[1]
  Potency: inactive
[4]
  Potency: inactive

## O=C(Cl)c1ccccc1F
[4]
  Potency: inactive

## Cc1cnc[nH]1
[2]
  activation: -7.55%
[6]
  outcome: inactive

## CCCCC#N
[4]
  Potency: inactive

## CC(C)OS(C)(=O)=O
[4]
  Potency: inactive
[6]
  outcome: inactive
[5]
  Potency: inactive

## O=[N+]([O-])c1ccc2c3c(cccc13)CC2
[1]
  Potency: inactive
[4]
  Potency: inactive
[6]
  outcome: inactive
[5]
  Potency: inactive

## Nc1ccc(Cl)c(Cl)c1
[1]
  Potency: inactive
[5]
  Potency: inactive

## CCOP(=S)(OCC)Oc1nc(Cl)c(Cl)cc1Cl
[1]
  Potency: inactive
[7]
  outcome: inactive
[8]
  outcome: inactive
[4]
  Potency: inactive
[2]
  activation: 5.31% and -6.07%
[3]
  outcome: inactive
[6]
  outcome: inactive

## O=P(OCCCl)(OCCCl)OCCCl
[6]
  outcome: inactive
[5]
  Potency: inactive

## O=C(Cc1ccccc1)OCc1ccccc1
[6]
  outcome: inactive
[5]
  Potency: inactive

## CN(C)C(=O)Nc1ccc(Cl)cc1
[6]
  outcome: inactive
[5]
  Potency: inactive

## Cc1cccc(N)c1C
[4]
  Potency: inactive
[6]
  outcome: inactive

## O=C(O)CBr
[5]
  Potency: inactive

## C=CCCC#N
[6]
  outcome: inactive

## Oc1cc(Cl)cc(Cl)c1
[4]
  Potency: inactive
[5]
  Potency: inactive

## Clc1cccc(Cl)c1Cl
[5]
  Potency: inactive

## CN(C)N=O
[6]
  outcome: inactive

## CC12CC1(C)C(=O)N(c1cc(Cl)cc(Cl)c1)C2=O (centres undefined)
[2]
  activation: -2.56% and 15.9%

## Oc1cccc(Cl)c1Cl
[4]
  Potency: inactive

## O=c1ccc(=O)[nH][nH]1
[2]
  activation: 2.82% and 4.44%
[3]
  outcome: inactive
[6]
  outcome: inactive

## CC(=O)CCC(C)=O
[4]
  Potency: inactive

## Cl/C=C/CCl
[5]
  Potency: inactive

## BrC(Br)Br
[6]
  outcome: inactive

## BrCC(Br)C1CCC(Br)C(Br)C1 (centres undefined)
[2]
  activation: 1.31%
[3]
  outcome: inactive

## C=CC=O
[5]
  Potency: inactive

## COC(=O)Nc1nc2ccccc2[nH]1
[2]
  activation: 10.4% and 9.09%

## Clc1cccc2ccccc12
[5]
  Potency: inactive

## CC(C)(OOC(C)(C)c1ccccc1)c1ccccc1
[2]
  activation: 9.96%
[3]
  outcome: inactive
[6]
  outcome: inactive

## Cc1cc(-c2cc(C)c(N)c(C)c2)cc(C)c1N
[1]
  Potency: inactive

## N#CCCCCC#N
[6]
  outcome: inactive
[5]
  Potency: inactive

## CC(Cl)(Cl)Cl
[5]
  Potency: inactive

## ClCCOCOCCCl
[6]
  outcome: inactive

## CSSC
[5]
  Potency: inactive

## CC(C)[C@]12CC(=O)[C@H](C)[C@H]1C2
[6]
  outcome: inactive

## Cc1cc(-c2ccc(N)c(C)c2)ccc1N
[1]
  Potency: inactive
